Results filed as inconclusive are left out. Unmarked numbers belong to inactive results. The call rests on the fitted dose curve; in most records, active means well fitted cell-killing curve with a large enough effect; inconclusive means small, poorly fitted or top-dose-only effect, or effect the other way; inactive means flat fitted curve, though single readings scatter.
On the % scale 0 is the no-effect control and ±100 the full control effect.

The assay deals with Tov-21-G. The experiment in a line: Primary qHTS to identify gynecologic anti-cancer compounds using libraries of approved drugs and bioactive compounds (AID 1345084). Further: nearly all actives have a fitted effect of over 55% in size. The note with it: Gynecologic cancer cell panel viability, ATPlite luminescence, 48 h; series mostly up to 57.5 µM; activity change, negative = cytotoxicity: at the top concentration. The essentials:
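Measured: luminescence after ATPlite addition (15 min, RT). Exposure: 48 h, 37 C, 5% CO2.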
For the molecule `O=C(O)CCc1c(C(=O)O)[nH]c2cc(Cl)cc(Cl)c12`, the “activity change, negative = cytotoxicity” value is 8.87% [at 25.3 µM].
For the molecule `OC[C@@]1(O)CO[C@H](OC[C@H]2O[C@@H](OCCc3ccccc3)[C@H](O)[C@@H](O)[C@@H]2O)[C@@H]1O`, the “activity change, negative = cytotoxicity” value was 1.69% [at 25.3 µM].
In the case of `C=C1CC[C@H]2[C@@](C)(CCC(O)[C@@]2(C)CO)[C@@H]1/C=C/C(=C\C(=O)O)C(=O)O` (stereo partly specified), the “activity change, negative = cytotoxicity” value is -1.75% [at 38.5 µM].
Take `C=C1C(OC(C)=O)C(=O)C2C(C)(C)C(O)CCC2(C)C1CC(OC(C)=O)/C(C)=C/COC(C)=O` (stereo unspecified): the “activity change, negative = cytotoxicity” value was -2.06% [at 25.3 µM].
In the case of `Cc1cc(-c2nncc3c(C(C)(C)C)c(OCc4ncnn4C)nn23)no1`, the “activity change, negative = cytotoxicity” value was 6.65%.
In the case of `C=C1CC2C(C)(CCC(=O)O)C(C(C)(C)O)CCC2(C)C2(C(=O)OC)C(=O)C(C)(O)C(=O)C12C` (stereo unspecified), the “activity change, negative = cytotoxicity” value is -0.693% [at 25.3 µM].
Regarding `C[C@@H]1O[C@@H](O[C@H]2[C@H](OC(=O)[C@]34CCC(C)(C)C[C@H]3C3=CCC5[C@@]6(C)CC[C@H](O[C@@H]7O[C@H](CO[C@@H]8OC[C@H](O)[C@H](O)[C@H]8O[C@@H]8OC[C@@H](O)[C@H](O)[C@H]8O)[C@@H](O)[C@H](O)[C@H]7O)C(C)(C)C6CC[C@@]5(C)[C@]3(C)C[C@H]4O)O[C@H](CO)[C@@H](O)[C@@H]2O)[C@H](O[C@@H]2O[C@H](CO)[C@@H](O)[C@H](O)[C@H]2O)[C@H](O)[C@H]1O[C@@H]1OC[C@@H](O)[C@H](O[C@@H]2OC[C@@H](O)[C@H](O)[C@H]2O)[C@H]1O` (stereo partly specified), the activity change, negative = cytotoxicity was -2.86% [at 6.55 µM].
As for `COCCCc1sc(-c2ccccc2)nc1C(=O)Nc1ccccc1-c1nc2cc(CN3CCCC3)cnc2s1`, the figure is 0.805% [at 25.3 µM]; as for `COc1cnc(-c2ccc(Cn3c(CC(C)(C)C(=O)O)c(SC(C)(C)C)c4cc(OC[C@@H]5Cc6ccccc6N5C(C)=O)ccc43)cc2)nc1`, 10.5% [at 38.5 µM]; as for `COC(=O)C(CC1CCCC1)c1ccc(S(C)(=O)=O)cc1` (stereo unspecified), -1.44%.
In the case of `N#Cc1cccc(-c2c[nH]c3ncnc(N4CCOCC4)c23)c1` it was 9.57%; in that of `CC(=O)O[C@@H]1[C@@H](O)[C@H](C)O[C@@H](O[C@H]2[C@@H]3C=CO[C@@H](O[C@@H]4O[C@H](CO)[C@@H](O)[C@H](O)[C@H]4OC(C)=O)[C@@H]3[C@@]3(CO)O[C@@H]23)[C@@H]1OC(=O)/C=C/c1ccc(O)cc1`, 6.23% [at 25.3 µM]; in that of `COc1ccc(-n2[nH]c3c(cnc4ccccc43)c2=O)cc1`, -1.01%.
On to `COc1cc(/C=C/C(=O)OC[C@H]2O[C@@H](OC3OC=C(C(=O)O)C4C(O)CC(C)(O)C34)[C@H](O)[C@@H](O)[C@@H]2O)cc(OC)c1O` (stereo partly specified), for which the “activity change, negative = cytotoxicity” value is 5.65% [at 25.3 µM].
As for `CC1(C)CC[C@]2(C(=O)O[C@@H]3O[C@H](CO)[C@@H](O)[C@H](O)[C@H]3O)CC[C@]3(C)C(=CCC4[C@@]5(C)CC[C@H](O[C@@H]6O[C@H](C(=O)O)[C@@H](O)[C@H](O)[C@H]6OC6OC(CO)C(O)C(O)C6O)C(C)(C)C5CC[C@]43C)[C@@H]2C1` (stereo partly specified), the activity change, negative = cytotoxicity was 6.86% [at 11.6 µM].
Regarding `CC1(C)CCC[C@]2(C)C1CC=C(CO)[C@H]2CC/C(=C/CO)CO` (stereo partly specified), the “activity change, negative = cytotoxicity” value is 2.96% [at 38.5 µM].
For the molecule `CCC(C)C(N)C(=O)NCCN1CCOCC1` (stereo unspecified), the “activity change, negative = cytotoxicity” value was -0.504%.
As for `N#Cc1cccc(-c2nc(-c3cccnc3)no2)c1`, the “activity change, negative = cytotoxicity” value was -7.25% [at 25.3 µM].
`CC1CCC2C(C)(C)[C@H](O)CC[C@]2(C)C12Cc1c(O)cc3c(c1O2)CN(C(CCC(=O)O)C(=O)O)C3=O` (stereo partly specified): the “activity change, negative = cytotoxicity” value is -9.8% [at 25.3 µM].
As to `CC1=C2C(=O)C=C(CO)C2[C@H]2OC(=O)[C@H](C)[C@@H]2[C@@H](OC(=O)Cc2ccc(O)cc2)C1` (stereo partly specified), the “activity change, negative = cytotoxicity” value is 13.3% [at 25.3 µM].
As for `CC1=CCC[C@@H]2[C@](CCc3ccoc3)(C(=O)O)[C@H](C)CC[C@@]12C`, the “activity change, negative = cytotoxicity” value was -0.279% [at 38.5 µM].
Take `CC1CC(=O)C2C(O)(C1)CC(O)C13OC1c1c(O)cccc1C(=O)C23O` (stereo unspecified): the “activity change, negative = cytotoxicity” value was -5.57% [at 38.5 µM].
As to `COc1cc([C@H]2OC[C@](O)(Cc3ccc(O[C@@H]4O[C@H](CO)[C@@H](O)[C@H](O)[C@H]4O)c(OC)c3)[C@@H]2CO)ccc1O`, the “activity change, negative = cytotoxicity” value was 5.67% [at 25.3 µM].
Consider `CN1CCCC1Cc1c[nH]c2ccc(CCS(=O)(=O)c3ccccc3)cc12` (stereo unspecified), for which the “activity change, negative = cytotoxicity” value is 1.92%.
Take `COC1CC(O[C@H]2CC[C@@]3(C)C(=CC[C@]4(O)C3[C@H](O)[C@@H](O)[C@]3(C)[C@@H]([C@H](C)O)CC[C@@]34O)C2)OC(C)C1OC1CC(OC)C(OC2CC(OC)C(OC3OC(C)C(OC4OC(CO)C(O)C(O)C4O)C(OC)C3O)C(C)O2)C(C)O1` (stereo partly specified): the activity change, negative = cytotoxicity was -0.0649% [at 11.6 µM].
For the molecule `C/C=C1/[C@H](O[C@@H]2O[C@H](CO)[C@@H](O)[C@H](O)[C@H]2O)OC=C2C(=O)O[C@@H]3C[C@@H](C(C)CO)[C@H](COC(=O)C[C@H]21)[C@H]3C` (stereo partly specified), the “activity change, negative = cytotoxicity” value is -8.84% [at 25.3 µM].

The record behind these values is PubChem BioAssay (NCATS).
